About 83,000 compounds went through this panel and 20% of them were active in at least one assay; those are over-represented in the sample as a whole.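 Method: cells in 96-well plates; compound added at one concentration; 48 h incubation; percent growth measured; values under 10 scored active.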 A number with no mark means an inactive call. Calls of active or inactive are those of the source.
tested on: NCI/ADR-RES ovarian; test: NCI-60 one-dose screen, 48 h (100 = growth as untreated, 0 = no growth, -100 = all killed); details: 10 µM unless noted

Row | Structure (SMILES) | growth
1 | COC(=O)c1cccc2c1N(C)c1c(cccc1C(=O)OC)CC2 | 95.6%
2 | COc1ccc(/C=C2\N=C(c3ccccc3)N(C(=O)c3ccccc3O)NC2=O)cc1 | 93.1%
3 | c1cc2[nH]ncc2cc1-c1nc2ccc3[nH]ncc3c2c2c1CCC2 | 58.1%
4 | O=C(Oc1ccccc1[N+](=O)[O-])C1CCCN1C(=O)OCc1ccccc1 (stereo not given) | 92.7%
5 | COc1ccc(CCNC2=CC(=O)CCC2)cc1OC | 102%
6 | O=C(Nc1ccncc1)C(=O)c1cn(S(=O)(=O)c2ccc(Cl)cc2)c2ccccc12 | -4.89% (active)
7 | O=C(Nc1cccc(-n2cc(-c3ccncc3)c(-c3ccc(Cl)c(O)c3)n2)c1)Nc1ccc(Cl)c(Cl)c1 | 20.9%
8 | O=C(Nc1ccncc1)C(=O)c1cn(S(=O)(=O)c2ccccc2F)c2ccccc12 | -17.7% (active)
9 | O=C(c1ccccc1)C1OC1c1ccc([N+](=O)[O-])cc1 (stereo not given) | 57.9%
10 | Cc1ccc(Cc2c(C=O)nc(N)[nH]c2=O)c2ccccc12 | 103%
11 | CCN(CC)CCOC(=O)C(c1ccccc1)(c1ccccc1)C(C)C | 79.2%
12 | COc1ccc(C(=O)N2NC(=O)/C(=C/c3cn(-c4ccccc4)nc3-c3ccccc3)N=C2c2ccccc2)cc1 | 106%
13 | CC(C)(C)OC(=O)NC(CSCc1ccccc1)C(=O)ON1C(=O)CCC1=O (stereo not given) | 103%
14 | COc1ccc(C2=C(c3cc(OC)c(OC)c(OC)c3)C(=O)CC2)cc1 | -49.4% (active)
15 | COc1ccc(C(=O)N2NC(=O)/C(=C/c3ccccc3F)N=C2c2ccccc2)cc1 | 105%

From PubChem BioAssay (NCI)
